Screening data as filed in PubChem BioAssay.
phage Ecoli inh – E. coli growth loss with phage present; growth absorbance; inhibition, % at 11.9 µM; hit rate 0.26% among 360,000; in the data active means inhibition above about 11%
Tat transport – E. coli Tat transport inhibition; E. coli MC4100 TorA-mCherry Tat export, fluorescence; inhibition, % at 10 µM; hit rate 0.036% among 340,000; AID 488895;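 active means mean replicate inhibition at least 50% and at least half of replicates individually reaching 50%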;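 further: exported cargo escapes ClpAP degradation while cytoplasmic cargo is degraded and loses fluorescence; 0% = median of neutral control wells and 100% = median of NaSCN control wells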
AddAB inh – less growth of phage-infected E. coli with AddAB; E. coli expressing H. pylori AddAB, absorbance growth; inhibition, % at 11.9 µM; hit rate 0.29% among 330,000; AID 435030; in the data active means inhibition above about 12%;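 further: 0% = vehicle wells of infected cells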
E coli growth-1 – inhibitors of Escherichia coli growth; OD600, 23 h; stronger effect = lower value; OD600 absorbance (concentration not given with the values); hit rate 0.21% among 330,000;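 active means OD600 absorbance below the run mean of sample wells minus 3.6 SD, in any replicate, cut at about 0.56 in these data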
E coli growth-2 – counter-screen for AddAB inhibitors: E. coli growth inhibition. E. coli V3065 growth, OD600 absorbance, 18 h. inhibition, % at 11.9 µM. hit rate 0.27% among 330,000. AID 449728;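 active means inhibition above the campaign's mean inhibition across all tested compounds plus 3 SD, cut at about 9.9% in these data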;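 further: uninfected addAB+ strain grown without phage in ampicillin broth; 0% = DMSO wells and 100% = ciprofloxacin 0.95 µg/ml wells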
AddAB conf – confirmation screen: growth loss of phage-infected E. coli expressing H. pylori AddAB; shares compounds with AddAB inh; E. coli V3065 expressing H. pylori AddAB, T4 phage, OD; T4 phage with gene 2 nonsense mutations; inhibition, % at 11.9 µM; hit rate 64% among 880; AID 488942;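 active means mean inhibition above a set limit taken from the earlier primary screen, cut at about 13% in these data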;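 further: higher means less bacterial growth since AddAB block lets phage replicate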
RecBCD counter – reduces growth of phage-infected RecBCD+ E. coli, AddAB inhibitor counter-screen; hit rate 73% among 880; AID 488955; shares compounds with AddAB inh; inhibition, % at 11.9 µM; E. coli V66 + mutant T4 phage, OD growth;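 active means mean inhibition above the mean of solvent-only control wells plus 3 SD, cut at about 4% in these data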;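 further: optical density read after an 18 h incubation at 37 °C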
Bact viability – counter-screen for AddAB inhibitors: inhibitors of bacterial viability; shares compounds with AddAB inh; absorbance (AddAB counterscreen); inhibition, % at 11.9 µM; hit rate 35% among 880; AID 488956; in the data active means inhibition above about 25%
RecBCD conf – confirmation: growth loss of phage-infected RecBCD+ E. coli (RecBCD inhibitor screen) | shares compounds with phage Ecoli inh | AID 651982 | E. coli V66 + T4 2- phage, growth OD | inhibition, % at 11.9 µM | hit rate 45% among 890;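 active means mean inhibition over triplicates exceeding the hit threshold derived in the original primary screen, cut at about 11% in these data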
Ecoli viability – inhibits E. coli viability, flagging RecBCD hits as nonselective. shares compounds with phage Ecoli inh. absorbance (OD) growth. inhibition, % at 11.9 µM. hit rate 29% among 890; in the data active means inhibition above about 20%;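 further: E. coli strain V66 grown with compound alone and no phage infection; 0% = bacteria with DMSO vehicle only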
AddAB phage OD – growth loss of phage-infected AddAB E. coli, RecBCD counter-screen; hit rate 45% among 890; inhibition, % at 11.9 µM; shares compounds with phage Ecoli inh; AID 651984; E. coli expressing H. pylori AddAB + T4 phage, OD growth; gene 2 mutant T4, recBCD-deleted host;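 active means mean inhibition above the solvent-only control wells' mean plus 3 SD, cut at about 22% in these data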;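 further: higher means less bacterial growth from phage killing when AddAB is blocked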
An asterisk follows results filed as active; x = not tested or not shown; ! = not confirmed by another sample. Rows were chosen to be rich in hits. Some 0.51% of all compounds tested hit in one or more screens of this group.

SMILES	phage Ecoli inh	Tat transport	AddAB inh	E coli growth-1	E coli growth-2	AddAB conf	RecBCD counter	Bact viability	RecBCD conf	Ecoli viability	AddAB phage OD
Cc1ccc(C(O)(C(=O)NNc2ccc3ccccc3n2)c2ccc(C)cc2)cc1	13*!	-2	10	0.69	11*!	x	x	x	4	8	4
CCCC(=O)NC(c1ccc(Cl)cc1)c1ccc2cccnc2c1O (stereo unspecified)	18*	-10	19*	x	28*	24*	23*	24	15*	19	27*
CC(=O)OCC1=C(C(=O)O)N2C(=O)C(NC(=O)COc3ccc(F)cc3)C2SC1 (stereo unspecified)	3	3	x	0.69	x	x	x	x	x	x	x
COc1ccc(C2CC(=O)C=C(c3cccc(Cl)c3)C2)cc1OC (stereo unspecified)	x	x	x	0.67	x	x	x	x	x	x	x
CCOC(=O)c1ccc(NC(=O)CSc2nc3ncccc3[nH]2)cc1	11*	-6	11	0.56	8	x	x	x	4	6	10
Cc1ccc(C(C)C)c(OCc2ccc(C(=O)N/N=C/c3cccc(O)c3O)cc2)c1	22*	2	16*	x	14*	16*	16*	9	9	11	14
CCCCC(CNC)NCC(NCCCCC1CCCCC1)C(C)C (stereo unspecified)	x	x	x	0.68	x	x	x	x	x	x	x
CC[C@H]1OC(=O)[C@H](C)[C@@H](O[C@H]2C[C@@](C)(OC)[C@@H](O)[C@H](C)O2)[C@H](C)[C@@H](O[C@@H]2O[C@H](C)C[C@H](N(C)C)[C@H]2O)[C@](C)(O)C[C@@H](C)C(=O)[C@H](C)[C@@H](O)[C@]1(C)O	27*	39	22*	x	20*	45*	17*	18	19*	20*	32*
CCn1cc(C(=O)O)c(=O)c2cc(F)c(N3CCN(C(=O)Nc4ccccc4)CC3)cc21	97*	24	101*	0.051*	101*	103*	102*	102*	100*	102*	99*
CCn1cc(C(=O)O)c(=O)c2cc(F)c(N3CCN(C(=S)NC(=O)c4ccc(F)cc4)CC3)cc21	99*	13	98*	0.063*	96*	100*	100*	102*	103*	104*	105*
COc1ccc(NC(=O)Cn2cc(C(=O)c3ccco3)c3ccccc32)cc1	18*	-4	16*	0.64	18*	13*	13*	15	8	12	16
COc1ccccc1C(=O)NNC(=S)NC(=O)c1cccs1	1	8	4	x	0	x	x	x	x	x	x
CCn1cc(C(=O)O)c(=O)c2cc(F)c(N3CCN(C(=S)NC(=O)c4ccccc4F)CC3)cc21	16*	1	98*	0.073*	99*	101*	99*	103*	101*	101*	101*
O=C(O)c1ccc(NC(=S)NCc2ccccc2)cc1	1	-8	3	0.67	0	x	x	x	x	x	x
CC(=O)NC(c1ccc2ccccc2c1)c1ccc2cccnc2c1O (stereo unspecified)	24*	-7	30*	x	27*	28*	22*	20	16*	20*	32*
NC(=O)CNC(=O)C1CC2(CC(c3ccc(Cl)cc3)=NO2)CN1C(=O)c1ccc(Br)cc1 (stereo unspecified)	x	x	x	0.62	x	x	x	x	x	x	x
COc1ccc(-n2c(C)cc(/C=N/Nc3nnc(C)n3N)c2C)cc1	1	-17	14*	x	3	6	1	-3	x	x	x
CC(C)(C)c1ccc(C=CC(=O)c2ccc(NC3=NCCCS3)cc2)cc1	x	x	x	0.62	x	x	x	x	x	x	x
COC(=O)N1CC=CC(c2ccc(OC)cc2)N(Cc2ccc(F)cc2)C(=O)C1 (stereo unspecified)	x	x	x	0.7	x	x	x	x	x	x	x
Cc1cc(C)c(C)c(S(=O)(=O)N2CCC(C(=O)NNC(=O)c3ccccc3O)CC2)c1C	12*	-6	15*	0.65	9	11	8.1*	6	1	1	0
O=S(=O)(N=C(Nc1cccc2ccccc12)c1ccccc1)c1cccs1	x	x	x	0.7	x	x	x	x	x	x	x
CCn1cc(C(=O)O)c(=O)c2cc(F)c(N3CCN(S(=O)(=O)c4ccc(NC(C)=O)cc4)CC3)cc21	96*	8	99*	0.06*	100*	101*	97*	101*	72*	101*	104*
O=C(CN1C(=O)COc2ccccc21)NNC(=O)Nc1ccccc1F	2	-6	3	0.69	-1	x	x	x	x	x	x
NC(=O)c1ccsc1NC(=O)c1ccc([N+](=O)[O-])o1	21*	-10	96*	0.2*	88*	100*	20*	68*	13*	16	101*
N#Cc1ccc(-c2nc3ccc(Br)cc3c(=O)n2O)cc1	-2	-2	-1	0.65	-2	x	x	x	x	x	x
SMILES	phage Ecoli inh	Tat transport	AddAB inh	E coli growth-1	E coli growth-2	AddAB conf	RecBCD counter	Bact viability	RecBCD conf	Ecoli viability	AddAB phage OD
O=C(NCCNCCO)C1(C(F)(F)F)CC(=CCc2ccccc2)CCCO1 (stereo unspecified)	x	x	x	0.72	x	x	x	x	x	x	x
CCn1cc(C(=O)O)c(=O)c2ccc(C)nc21	82*	3	98*	0.063*	82*	94*	33*	90*	45*	78*	99*
NC(=O)NN=Cc1ccc(-c2ccc([N+](=O)[O-])cc2)o1	x	x	x	0.67	x	x	x	x	x	x	x
CN(CC=Cc1ccccc1)Cc1cccc2ccccc12	x	x	x	0.53	x	x	x	x	x	x	x
O=[N+]([O-])c1ccc(Cl)c2cccnc12	2	-3	2	0.63	0	x	x	x	x	x	x
Cc1nc2ccccc2n1/N=C/c1ccc([N+](=O)[O-])o1	12*	-7	100*	x	98*	103*	25*	103*	10	13	100*
